# Results taken from the supplement of paper PMC8728848.
# Shown is part of a subset that was picked to be rich in the strongest signals.
# B1: AT3G09350(27) (Arabidopsis thaliana), Q84J81 (protein)
# chain: MAKDGPNWDGLLKWSLSHADGTRPTRQLSEEDRKWFMEAMQSQTVDVVKRMKEITLVMQTPEQVLVEHGVTPEDIQDLLDELQEHVESIDMANDLHSIGGLVPLLSFLKNSHANIRAKAADVVSTIVQNNPRSQELVMETNALESLLSNFTSDTDIHARTQALGAISSLIRHNKPGVTAFKLANGYAGLRDALASDSVRFQRKALNLLQYLLQEDDSDRSIATGLGFPRVMMHLASSDDAEIREAALRGLLELSREKNDGSSSIDKSDEKLRQLLEERIKGITLMSQEDLETVKEERQLVDLLWSICYNEPSSLREKGLVVLPGEDALPPDVASKLFEPPLRASAANRNATEKKDEPMKLLGP
# Key:
# Assay in all cases: glycan array binding signal (z-score within array); higher = stronger binding
# Details in all cases: glycan notation: IUPAC condensed, linker removed
# Fuc(a1-2)Gal = target: Fuc(a1-2)Gal
# In short: (§1)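 The Consortium for Functional Glycomics database supplied 3228 glycan arrays, of which those lacking an available protein sequence were dropped. The binding signal, a within-array Z-score, was averaged across arrays of the same protein sequence and across linkers. Negative scores can be read as non-binding.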
# [1] = target: Fuc(a1-2)Gal(b1-3)GlcNAc(b1-3)GalNAc
# In short: as §1
# [2] = target: Fuc(a1-2)Gal(b1-4)GlcNAc(b1-3)[Fuc(a1-3)[Gal(b1-4)]GlcNAc(b1-6)]Gal(b1-4)Glc
# In short: as §1
# [3] = target: Fuc(a1-2)[Gal(a1-3)]Gal(b1-4)Glc
# In short: as §1
# [4] = target: Fuc(a1-2)[GalNAc(a1-3)]Gal
# In short: as §1
# [5] = target: Fuc(a1-2)[GalNAc(a1-3)]Gal(b1-3)GlcNAc(b1-2)Man(a1-3)[Fuc(a1-2)[GalNAc(a1-3)]Gal(b1-3)GlcNAc(b1-2)Man(a1-6)]Man(b1-4)GlcNAc(b1-4)[Fuc(a1-6)]GlcNAc
# In short: as §1
# [6] = target: Fuc(a1-2)[GalNAc(a1-3)]Gal(b1-4)GlcNAc(b1-2)Man(a1-3)[Fuc(a1-2)[GalNAc(a1-3)]Gal(b1-4)GlcNAc(b1-2)Man(a1-6)]Man(b1-4)GlcNAc(b1-4)[Fuc(a1-6)]GlcNAc
# In short: as §1
# [7] = target: Fuc(a1-2)[GalNAc(a1-3)]Gal(b1-4)[Fuc(a1-3)]GlcNAc
# In short: as §1
# [8] = target: Fuc(a1-2)[GalNAc(a1-3)]Gal(b1-4)[Fuc(a1-3)]GlcNAc(b1-3)GalNAc
# In short: as §1
# [9] = target: Fuc(a1-3)[GalNAc(b1-4)]GlcNAc
# In short: as §1
# [10] = target: Gal(a1-3)Gal(b1-3)GlcNAc(b1-2)Man
# In short: as §1
# [11] = target: Gal(a1-3)Gal(b1-3)GlcNAc(b1-6)GalNAc
# In short: as §1
# [12] = target: Gal(a1-3)Gal(b1-4)[Fuc(a1-3)]GlcNAc
# In short: as §1
# Gal(a1-3)GalNAc = target: Gal(a1-3)GalNAc
# In short: as §1
# [13] = target: Gal(a1-3)[Gal(a1-4)]Gal(b1-4)GlcNAc
# In short: as §1
# Gal(a1-4)Gal(b1-4)Glc = target: Gal(a1-4)Gal(b1-4)Glc
# In short: as §1
# [14] = target: Gal(b1-3)GalNAc(a1-3)[Fuc(a1-2)]Gal(b1-4)Glc
# In short: as §1
# [15] = target: Gal(b1-3)GalNAc(b1-4)Gal(b1-4)Glc
# In short: as §1
# [16] = target: Gal(b1-3)GlcNAc(b1-3)Gal(b1-3)GlcNAc
# In short: as §1
# [17] = target: Gal(b1-3)GlcNAc(b1-3)Gal(b1-4)GlcNAc(b1-3)Gal(b1-4)GlcNAc(b1-2)[Gal(b1-3)GlcNAc(b1-3)Gal(b1-4)GlcNAc(b1-3)Gal(b1-4)GlcNAc(b1-6)]Man(a1-6)[Gal(b1-3)GlcNAc(b1-3)Gal(b1-4)GlcNAc(b1-3)Gal(b1-4)GlcNAc(b1-2)Man(a1-3)]Man(b1-4)GlcNAc(b1-4)[Fuc(a1-6)]GlcNAc
# In short: as §1
# [18] = target: Gal(b1-3)GlcNAc(b1-6)Gal(b1-4)GlcNAc
# In short: as §1
# Gal(b1-4)Glc6S = target: Gal(b1-4)Glc6S
# In short: as §1
# [19] = target: Gal(b1-4)GlcNAc(b1-2)Man(a1-3)[Gal(b1-4)GlcNAc(b1-2)Man(a1-6)][Gal(b1-4)GlcNAc(b1-4)]Man(b1-4)GlcNAc(b1-4)[Fuc(a1-6)]GlcNAc
# In short: as §1
# [20] = target: Gal(b1-4)GlcNAc(b1-6)Gal(b1-4)GlcNAc
# In short: as §1
# [21] = target: Gal3S(b1-4)[Fuc(a1-3)]Glc6S
# In short: as §1
# Gal6P(b1-4)GlcNAc = target: Gal6P(b1-4)GlcNAc
# In short: as §1
# Gal6S(b1-3)GlcNAc = target: Gal6S(b1-3)GlcNAc
# In short: as §1
# Gal6S(b1-4)Glc = target: Gal6S(b1-4)Glc
# In short: as §1
# GalNAc(a1-3)GalNAc = target: GalNAc(a1-3)GalNAc
# In short: as §1
# [22] = target: GalNAc(b1-3)Gal(a1-4)Gal(b1-4)GlcNAc
# In short: as §1
binder,measurement,setting,value
B1,glycan array binding signal (z-score),Fuc(a1-2)Gal,-0.113
same,glycan array binding signal (z-score),[1],0.676
same,glycan array binding signal (z-score),[2],-0.595
same,glycan array binding signal (z-score),[3],2.16
same,glycan array binding signal (z-score),[4],-0.506
same,glycan array binding signal (z-score),[5],-0.677
same,glycan array binding signal (z-score),[6],0.007
same,glycan array binding signal (z-score),[7],0.498
same,glycan array binding signal (z-score),[8],5.85
same,glycan array binding signal (z-score),[9],3.56
same,glycan array binding signal (z-score),[10],0.248
same,glycan array binding signal (z-score),[11],-0.449
same,glycan array binding signal (z-score),[12],-0.122
same,glycan array binding signal (z-score),Gal(a1-3)GalNAc,2.5
same,glycan array binding signal (z-score),[13],8.94
same,glycan array binding signal (z-score),Gal(a1-4)Gal(b1-4)Glc,2.11
same,glycan array binding signal (z-score),[14],-0.346
same,glycan array binding signal (z-score),[15],1.91
same,glycan array binding signal (z-score),[16],-0.089
same,glycan array binding signal (z-score),[17],-0.059
same,glycan array binding signal (z-score),[18],3.05
same,glycan array binding signal (z-score),Gal(b1-4)Glc6S,0.57
same,glycan array binding signal (z-score),[19],-0.391
same,glycan array binding signal (z-score),[20],3.1
same,glycan array binding signal (z-score),[21],-0.174
same,glycan array binding signal (z-score),Gal6P(b1-4)GlcNAc,-0.424
same,glycan array binding signal (z-score),Gal6S(b1-3)GlcNAc,-0.146
same,glycan array binding signal (z-score),Gal6S(b1-4)Glc,-0.106
same,glycan array binding signal (z-score),GalNAc(a1-3)GalNAc,-0.182
same,glycan array binding signal (z-score),[22],4.3
